High-throughput results from PubChem.
Hits are enriched below; roughly 6.9% of the tested compounds scored in any of these assays.
L3MBTL1 inh: L3MBTL1 (human) inhibition. 0.66% of 230,000 active. AlphaScreen L3MBTL1–H3K9me1 peptide binding. Potency, µM (doses to about 57.1 µM), for the others: top-dose activity, negative = inhibition, actives largely listed as inhibitors. AID 485360. Q9Y468; further: on the % scale 0 is the no-effect control and ±100 the full control effect; nearly all actives have a fitted effect of over 60% in size
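Displacement of a biotinylated histone H3(1-15) peptide monomethylated at Lys9 (75 nM) from L3MBTL1 (50 nM) was measured by AlphaScreen after a 30 min room-temperature compound incubation; cefsulodin titration served as intraplate control.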
BAZ2B inh: BAZ2B (human) inhibition; AID 504333; Potency, µM (highest dose often 114 µM), without a hit: top-dose activity change, negative = inhibition, hits mostly inhibitors; AlphaScreen BAZ2B-H3K14Ac peptide displacement; 4.4% of 360,000 active; further: on the % scale 0 is the no-effect control and ±100 the full control effect; nearly all actives have a fitted effect of over 60% in size
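Protein-peptide AlphaScreen: BAZ2B 50 nM, b-H3K14Ac 50 nM, 1x PBS pH 7.4 + 0.01% Tween-20. Preincubation 30 min RT; cpd 30 min RT (top 110 uM); beads 20 min RT, light-protected.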
VDR inhibitor: blocks the human vitamin D receptor; P11473; VDR-SRC2-3 peptide fluorescence polarization, 2 h; Potency, µM, for the others: max response, negative = inhibition, most hits filed as inhibitors; 0.93% of 400,000 active; AID 504847; further: on the % scale 0 is the no-effect control and ±100 the full control effect
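Measured by FP: displacement of SRC2-3 coactivator peptide from VDR by library compounds, following a two-hour ambient incubation.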
JMJD2A Tudor inh: inhibitors of human JMJD2A Tudor domain; O75164; AlphaScreen JMJD2A-Tudor / H3K4me3 peptide binding; Potency, µM (titrated, usually from 114 µM), inactives show at the highest dose activity change, negative = inhibition, usual class: inhibitors; 4.4% of 390,000 active; further: on the % scale 0 is the no-effect control and ±100 the full control effect; nearly all actives have a fitted effect of over 50% in size
PLK1 PBD inh: inhibitors of human PLK1 polo-box domain binding | P53350 | 2.8% of 360,000 active | Plk1 PBD binding of FITC phosphopeptide, fluorescence polarization | Potency, µM, inactives show max response, negative = inhibition, most hits filed as inhibitors; further: series mostly up to about 57 µM; on the % scale 0 is the no-effect control and ±100 the full control effect; nearly all actives have a fitted effect of over 65% in size
Target sequence (P53350 whole entry, looked up, the tested form may be a part): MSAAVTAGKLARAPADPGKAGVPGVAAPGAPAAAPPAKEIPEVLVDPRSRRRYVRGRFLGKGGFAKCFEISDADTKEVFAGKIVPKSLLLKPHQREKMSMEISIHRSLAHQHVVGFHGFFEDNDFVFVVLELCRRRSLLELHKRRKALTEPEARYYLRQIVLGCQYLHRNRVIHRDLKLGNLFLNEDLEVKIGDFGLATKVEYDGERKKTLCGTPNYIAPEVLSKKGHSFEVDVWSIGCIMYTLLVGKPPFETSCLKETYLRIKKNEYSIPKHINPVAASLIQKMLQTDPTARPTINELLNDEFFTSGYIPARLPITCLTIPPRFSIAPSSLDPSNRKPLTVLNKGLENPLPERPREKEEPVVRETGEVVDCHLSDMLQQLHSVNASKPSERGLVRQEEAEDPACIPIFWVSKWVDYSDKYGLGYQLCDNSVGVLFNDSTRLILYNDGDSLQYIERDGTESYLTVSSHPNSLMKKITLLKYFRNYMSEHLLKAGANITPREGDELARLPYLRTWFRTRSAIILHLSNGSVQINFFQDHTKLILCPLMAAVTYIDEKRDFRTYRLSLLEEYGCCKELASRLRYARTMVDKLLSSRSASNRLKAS
HP1b chromo inh: inhibitors of HP1-beta chromodomain binding to methylated histone tails | P83916 | AlphaScreen HP1-beta / biotin-H3K9me3 peptide binding | Potency, µM (titrated, usually from 114 µM), without a hit: at the top dose activity change, negative = inhibition, most hits filed as inhibitors | 0.56% of 390,000 active; further: nearly all actives have a fitted effect of over 70% in size
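Compound inhibition of the preformed complex between 50 nM HP1-beta and 50 nM biotinylated H3K9me3 peptide was read by AlphaScreen. Buffer was PBS pH 7.4 with 0.01% Tween-20. Incubations ran 30 min at room temperature, with 10 ug/mL donor/acceptor beads.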
* hit, by the source's call; ? = inconclusive; . = no result given; ! = a repeat was not active; [ ] = remark or other dose. The call rests on the fitted dose curve; in most records, active means well fitted curve in the direction sought with a large enough effect; inconclusive means small, poorly fitted or top-dose-only effect, or another doubt; inactive means no such curve, though single readings can be large; an effect the other way counts as inactive or inconclusive. Potency means the concentration at half of the fitted maximal effect.

SMILES	L3MBTL1 inh	BAZ2B inh	VDR inhibitor	JMJD2A Tudor inh	PLK1 PBD inh	HP1b chromo inh
COc1cccc(N2CCN(C(=O)c3cnn(C(C)(C)C)c3C3CCN(C(=O)OC(C)(C)C)CC3)CC2)c1	.	2.1%[57.1 µM]	-1.3%	-25.6%	.	-8.4%
CCC(CC)c1nn2c(=O)cc(COc3ccc(NC(=O)c4cccc(C)c4)cc3)nc2s1	.	1.9%	0.1%	-6.3%	.	48.4%
Cc1ccc(C(=O)N/C(=C\c2ccccc2)C(=O)NCc2ccncc2)cc1	-8.2%	50.1µM*	-0.1%	-4.5%	-9.9%	9.7%
N#C/C(=N\Nc1ccc(Cl)cc1)C(N)=S	.	?	-28.9%	?	-17.4%	-31.1%
CN(C)Cc1nc2c([nH]1)c(=O)n(C)c(=O)n2C	4.4%	-3.8%	-12.7%	3.55µM*	4.6%	23.9%
COc1ccc(-n2c(C)cc(C(=O)CSc3ccc(NC(C)=O)cc3)c2C)cc1	?	44.7µM*	4.6%	?	?	?
Cn1nc(C2CC2)cc1NC(=O)C1(C)CCN1C(=O)CCc1ccccc1 (stereo not drawn)	.	.	.	.	-0.6%	.
COC(=O)c1cc(NC(=O)Cn2ncc3c2-c2ccccc2OC3)cc(C(=O)OC)c1	.	3.9%	-11.1%	-6.5%	.	36.5%
COc1ccc(N(CC(=O)NCCc2ccccc2)S(=O)(=O)c2ccccc2)c(OC)c1	.	-17.0%	-1.8%	-14.6%	.	28.8%
O=S(=O)(NNc1ncc(C(F)(F)F)cc1Cl)c1ccc(F)cc1F	6.3%	.	-21.4%	?	?	29.7%
CC1(C)CCCN(C(=O)c2ccc3c(c2NCCO)C(=O)c2ccccc2C3=O)C1	35.5µM*	14.1µM*	-16.2%	39.8µM*	2.7%	-78.8%
Cc1[nH]c2ccc(C(=O)OC(C)C(=O)N(C)C3CCCCC3)cc2c1C (stereo not drawn)	-24.6%	56.2µM*	-4.8%	?	-7.1%	?
CCCCSc1nnc(CSc2nc3nc(C)cc(C)n3n2)o1	.	10.5%	22.4%	-5.7%	-12.0%	8.4%
CCOC(=O)C1CCN(c2cc3c(cc2NC(=O)c2ccccc2Br)n(C)c(=O)n3C)CC1	.	50.1µM*	-26.5%	?	-10.3%	5.2%
COc1ccc(OC)c(-n2c(-c3cc(-c4ccco4)[nH]n3)n[nH]c2=S)c1	-3.9%	-2.3%	1.5%	?	-5.9%	-6.1%
CCOC(=O)c1cccc(NC(=O)N2Cc3ccccc3Oc3ncccc32)c1	.	-17.8%	11.9%	-15.4%	.	36.4%
COc1cccc(CSc2nc(-c3ccccc3F)nc3c2Cc2c(CO)cnc(C)c2O3)c1	.	-14.4%	-3.4%	1.5%	.	46.0%
COc1ccc(N2CCN(C(=O)c3ccc4c(c3)CCN4S(=O)(=O)c3ccccc3)CC2)cc1	.	20µM*	-1.6%	?	2.0%	32.5%
CC(C)OCCCNC(=O)C1CCN(S(=O)(=O)c2ccc3nc4c(c(C(=O)O)c3c2)CCCCC4)CC1	.	-8.2%	-19.2%	-19.3%	-7.9%	17.4%
CC[C@H](C)[C@H](NC(=O)[C@H](C)NC(=O)[C@H](CC(=O)O)NC(=O)[C@H](CO)NC(=O)[C@@H](N)Cc1cnc[nH]1)C(=O)N[C@@H](Cc1ccccc1)C(=O)N[C@H](C(=O)N[C@@H](CCC(N)=O)C(=O)N[C@@H](CCC(N)=O)C(=O)N[C@@H](Cc1ccc(O)cc1)C(=O)N[C@@H](CO)C(=O)N[C@@H](CCCCN)C(=O)N[C@@H](CC(C)C)C(=O)N[C@@H](CC(C)C)C(=O)N[C@@H](C)C(=O)N[C@@H](CCCCN)C(=O)N[C@@H](CC(C)C)C(=O)N[C@@H](C)C(=O)N[C@@H](CC(C)C)C(=O)N[C@@H](CCC(N)=O)C(=O)N[C@@H](CCCCN)C(=O)N[C@@H](Cc1ccc(O)cc1)C(=O)N[C@@H](CC(C)C)C(=O)N[C@@H](C)C(=O)N[C@@H](CO)C(=O)N[C@H](C(=O)N[C@@H](CC(C)C)C(=O)NCC(=O)N[C@@H](CO)C(=O)N[C@@H](CCCNC(=N)N)C(=O)N[C@H](C(=O)N[C@@H](CO)C(=O)N1CCC[C@H]1C(=O)N1CCC[C@H]1C(=O)N1CCC[C@H]1C(N)=O)[C@@H](C)O)[C@@H](C)CC)[C@@H](C)O	.	.	41.3%	.	.	.
CCCCN(C)C(=O)CSc1nc2ccccc2nc1Cc1ccc(C)cc1	.	84.3%	12.3%	43.8%	.	62.7%[57 µM]
COc1cc(/C=N/N=C2\CC3CCC2(C)C3(C)C)ccc1O (stereo not drawn)	.	-30.1%	-10.1%	-19.9%	-13.2%	-7.0%
CN(c1ccc(C(=O)N2CCOCC2)cc1[N+](=O)[O-])C1CCCCC1	-9.0%	50.1µM*	-7.8%	-32.3%	-11.0%	-7.9%
COc1c(O)cc2c(=O)oc3c(OC)c(O)cc4c(=O)oc1c2c34	.	.	-6.1%	.	.	.
O=C(Nc1ccccc1)c1cc(C2COCCN2C(=O)CCCc2ccccc2)on1 (stereo not drawn)	.	.	.	.	0.2%	.
SMILES	L3MBTL1 inh	BAZ2B inh	VDR inhibitor	JMJD2A Tudor inh	PLK1 PBD inh	HP1b chromo inh
Cc1cc(Br)ccc1OCCN1CCCC1	-3.2%	?	-8.3%	25.1µM*	-12.3%	?
O=C(O)CCc1ccc(-c2cccs2)n1CCc1ccccc1	-17.1%	28.2µM*	-2.0%	?	-18.4%	34.2%
COc1ccc(CNc2nc(-c3ccccc3OC)nc3ccccc23)c(OC)c1	.	.	-3.2%	.	.	.
Cc1nc2ccccc2n1CCc1nc2c3ccccc3nc(SCC(=O)Nc3cccc(C(F)(F)F)c3)n2n1	.	2.0%	17.9%	-7.3%	.	36.8%
CCN1CC2=C(OC(N)=C(C#N)C2c2cccs2)/C(=C/c2cccs2)C1 (stereo not drawn)	-17.5%	31.6µM*	-0.3%	?	-16.6%	-21.6%
CC1CCN(S(=O)(=O)c2ccc(NC(=O)CN3CCN(C)CC3)cc2)CC1	4.8%	?	18.3%	3.16µM*	-1.1%	?
COc1ccc(/C=C\C(=O)NC2CC(=O)N(c3ccc(F)cc3)C2)cc1OC (stereo not drawn)	.	-0.4%	-1.5%	-1.9%	.	19.3%
C#CCOCCOCCOCCNc1nc(N2CCN(C(=O)[C@H](C(C)C)n3cc(CCO)nn3)CC2)nc(N2CCN(C(=O)[C@H]([C@@H](C)CC)n3cc(CCC(=O)O)nn3)CC2)n1	.	.	-8.0%	-23.2%	-10.3%	12.6%
C/C=C/C=C/C(=O)[C@@H]1[C@@H]([C@]2(C)OC(=O)C(C)=C2O)[C@H]2/C(=C(O)/C=C/C=C/C)C(=O)[C@]1(C)C(=O)C2(C)O (stereo partly drawn)	.	79.4µM*	?	44.7µM*	?	-21.1%
NC(=O)NC(=O)CSc1nnc(-c2ccc(Cl)cc2)n1CC1CCCO1 (stereo not drawn)	0.9%	1.2%	2.5%	-9.4%	-7.4%	35.6%
Cc1ccc(-c2nnn3c2nc(NCC(C)c2ccccc2)c2ccccc23)cc1 (stereo not drawn)	.	4.0%	-2.4%	6.3%	.	51.3%
O=C(c1ccccc1)n1ccc2ccccc21	48.9%	168.8%	-0.2%	124.3%	-2.1%	159.8%
O=C1c2cccc3c2[C@@H](CCC3)CN1[C@@H]1CN2CCC1CC2	.	.	1.5%	.	.	.
O=C(NCCCn1ccnc1)C(=O)NCC(c1ccco1)N1CCN(c2ccccc2)CC1 (stereo not drawn)	-21.2%	56.2µM*	-3.8%	-6.6%[11.4 µM]	-0.3%	39.4%
FC(F)(F)c1nc(=S)c2ccccc2[nH]1	.	7.9%	?	50.1µM*	21.2µM*	?
CC1(C)CC(=O)C2=C(C1)NC1=C(C(=O)c3ccccc31)C2c1ccc(Cl)cc1 (stereo not drawn)	?	11.2µM*	-21.4%	15.8µM*	-10.2%	?
O=C(CSc1nc2c([nH]c3ccccc32)c(=O)n1-c1ccc(Cl)cc1)NC1CCCCC1	.	-1.1%	-0.9%	-13.5%	.	30.8%[57 µM]
COc1ccc(CNC(=O)c2nn(C)c3c2CS(=O)(=O)c2ccccc2-3)cc1	.	-26.4%	79.4µM*!	?	1.8%	20.3%
O=C(NCCS(=O)(=O)NCc1ccccn1)c1ccccc1	-8.0%	4.4%	5.7%	2.82µM*	-8.7%	-2.4%
CC(=O)OC1C=C[C@]2(C)C(CC(OC(C)=O)[C@@]3(C)C4=CC(=O)OC(c5ccoc5)[C@]4(C)CCC23)C1(C)C (stereo partly drawn)	.	.	56.2µM*	.	.	.
CC(C)(C)OC(=O)NCc1n[nH]c(=S)n1C1CC1	-10.1%	9.0%	-13.1%	28.2µM*	-5.0%	29.9%
Nc1nc(SCC(=O)Nc2cccnc2Cl)n[nH]1	1.3%	-11.5%	-18.9%	?	11.9µM*	16.9%
